A short description of assay [1]: Caspase-3/7 induction in HepG2 cells by small molecules, qHTS assay (AID 1346978). Also: nearly all actives have a fitted effect of over 15% in size. Also: potency is read from the fitted curve at half-maximal effect. The method in brief: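 Wild-type HepG2 cells (2,000/well) were settled 5 h at 37 C, 5% CO2, then exposed to compounds in DMSO for 17 h. Caspase-3/7 activity was read by luminescence 30 min after adding Caspase-Glo 3/7 reagent at room temperature.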
(In general: qHTS replaces the single test concentration by a dilution series.)

Assay [2] is described as follows: Caspase-3/7 induction in CHO-K1 cells by small molecules, qHTS cell viability counter screen (AID 1346979). Also: nearly all actives have a fitted effect of over 35% in size. Also: potency is read from the fitted curve at half-maximal effect. The method in brief:
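Wild-type CHO-K1 cells (1,500/well) treated with compound after 5 h plating; after 16 h at 37C, viability read as CellTiter-Fluor fluorescence following 1 h reagent incubation, in the same wells as the caspase read.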

A short description of assay [3]: Caspase-3/7 induction in CHO-K1 cells by small molecules, qHTS assay (AID 1346980). Also: nearly all actives have a fitted effect of over 15% in size. Summed up:
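Wild-type cells were seeded at 1,500 per well and settled 5 hr at 37 C, 5% CO2, then exposed to DMSO-dissolved compounds for 17 hr. Caspase-Glo 3/7 reagent was added, and luminescence was read after 30min at room temperature.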

A short description of assay [4]: Caspase-3/7 induction in HepG2 cells by small molecules, qHTS cell viability counter screen (AID 1346981). Also: nearly all actives have a fitted effect of over 30% in size. Also: potency is read from the fitted curve at half-maximal effect. As to activity change, negative = cytotoxicity: series mostly up to about 92 µM. Summed up:
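Steps: seed 2,000 HepG2 cells per well; incubate 5 hr at 37 C; pin-add compounds in DMSO; incubate 16 hr; add CellTiter-Fluor; after 1 hr at 37 C and 5% CO2, read fluorescence.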

The target in assay [5] is Nuclear receptor subfamily 1 group I member 2 (Homo sapiens) (UniProt O75469). Nature of the assay: Human pregnane X receptor (PXR) small molecule agonists, qHTS assay (AID 1346982). Also: nearly all actives have a fitted effect of over 35% in size. Also: potency is read from the fitted curve at half-maximal effect. The method in brief:
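Agonist mode qHTS: PXR-Luc HepG2 cells plated 5 hr before DMSO-dissolved compounds were pinned in, cultured 24 hr at 37 C, 5% CO2; ONE-Glo luminescence readout.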

The target of assay [6] is Cytochrome P450 2D6 (Homo sapiens) (UniProt P10635). The experiment in a line: Cytochrome P450 Family 2 Subfamily D Member 6 (CYP2D6) small molecule antagonists: luciferase reporter qHTS assay (AID 1671196). Also: nearly all actives have a fitted effect of over 50% in size. Also: potency is read from the fitted curve at half-maximal effect. As to activity change, negative = inhibition: series mostly up to about 120 µM. Summed up: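 P450-Glo format: CYP2D6 converts a proluciferin substrate to luciferin in an NADPH-driven reaction lasting 1 h at room temperature. Light output, proportional to CYP2D6 activity, reflects interference by test chemicals.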
Background: In a reporter assay the amount or activity of a reporter protein is the signal.

Assay [7] addresses Cytochrome P450 2C19 (Homo sapiens) (UniProt P33261). The experiment in a line: Cytochrome P450 Family 2 Subfamily C Member 19 (CYP2C19) small molecule antagonists: luciferase reporter qHTS assay (AID 1671197). Also: nearly all actives have a fitted effect of over 65% in size. Also: potency is read from the fitted curve at half-maximal effect. As to activity change, negative = inhibition: series mostly up to about 120 µM. The method in brief: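 Luminescent readout of CYP2C19 activity: luciferin product detected 20 min after adding detection reagent. Before that, compound and enzyme-substrate mix preincubated 10 min at room temperature; NADPH-regenerating system started a 1 h, 37C reaction. Ketoconazole as positive control.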

Assay [8] has as its target Cytochrome P450 2C9 (Homo sapiens) (UniProt P11712). Nature of the assay: Cytochrome P450 Family 2 Subfamily C Member 9 (CYP2C9) small molecule antagonists: luciferase reporter qHTS assay (AID 1671198). Also: nearly all actives have a fitted effect of over 50% in size. Also: potency is read from the fitted curve at half-maximal effect. As to activity change, negative = inhibition: series mostly up to about 120 µM. Summed up:
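CYP2C9 activity was measured with a P450-Glo proluciferin substrate. Enzyme–substrate mix was held with compound for 10 min at room temperature, then NADPH regeneration solution was added for 1 h at 37C. Luciferin product was read as luminescence.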

Assay [9] has as its target Cytochrome P450 1A2 (Homo sapiens) (UniProt P05177). The experiment in a line: Cytochrome P450 Family 1 Subfamily A Member 2 (CYP1A2) small molecule antagonists: luciferase reporter qHTS assay (AID 1671199). Also: nearly all actives have a fitted effect of over 50% in size. Also: potency is read from the fitted curve at half-maximal effect. As to activity change, negative = inhibition: series mostly up to about 120 µM. The method in brief:
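Inhibition of CYP1A2 conversion of proluciferin to luciferin, detected by luminescence. Reaction run 1 h at room temperature with NADPH regeneration after brief compound preincubation.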

The target of assay [10] is Voltage-gated inwardly rectifying potassium channel KCNH2 (Homo sapiens) (UniProt Q12809). Nature of the assay: Human Ether-a-go-go-Related Gene (hERG) channel small molecule antagonists: fluorescence cell-based qHTS assay (AID 1671200). Also: nearly all actives have a fitted effect of over 50% in size. Also: potency is read from the fitted curve at half-maximal effect.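 As to activity change, negative = inhibition: hERG-expressing U2OS cells given a thallium stimulus after FluxOR II dye loading; series mostly up to about 77 µM.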 Summed up:
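hERG-U2OS cells plated overnight at 37 C, loaded with FluxOR II dye 1 h at RT in dark; after 10 min, thallium stimulus added. Fluorescence (480/540 nm) read kinetically for 2 min at 1 s intervals.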
Background: Block of hERG is tested as a sign of cardiac risk.

The target in assay [11] is Cytochrome P450 3A4 (Homo sapiens) (UniProt P08684). Nature of the assay: Cytochrome P450 Family 3 Subfamily A Member 4 (CYP3A4) small molecule antagonists: luciferase reporter qHTS assay (AID 1671201). Also: nearly all actives have a fitted effect of over 50% in size. Also: potency is read from the fitted curve at half-maximal effect. As to activity change, negative = inhibition: series mostly up to about 120 µM. Summed up:
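P450-Glo CYP3A4 luminescent assay: compounds preincubated 10 min at room temperature with enzyme and proluciferin substrate, NADPH regeneration added, 1 h room-temperature reaction, stopped with luciferin detection reagent; luminescence read after 20 min. Ketoconazole positive control.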

In assay [12] the target is Nuclear receptor subfamily 1 group I member 2 (Rattus norvegicus) (UniProt Q9R1A7). The experiment in a line: Rat pregnane X receptor (rPXR) activation by small molecules, qHTS assay (AID 1346983). Also: nearly all actives have a fitted effect of over 20% in size. To be noted: rPXR luciferase reporter cells, One-Glo luminescence, 24 h; max activation: active compounds read high. The method in brief:
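Cell-based rPXR luciferase reporter assay, 2,000 cells per well, rested 5hr at 37 C before compound addition in DMSO, then 24 hr at 37 C. One-Glo reagent was added and luminescence read after 30 min at room temperature.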

For assay [13], the target named is Nuclear receptor subfamily 1 group I member 2 (Homo sapiens) (UniProt O75469). Nature of the assay: CYP3A4 induction through human pregnane X receptor (PXR) by small molecules, qHTS assay (AID 1346984). Also: nearly all actives have a fitted effect of over 40% in size. Summed up: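 Steps: seed DPX-2 cells, 5 hr at 37C; pin-transfer compounds; 24 hr at 37C; add Luciferin-IPA (3uM final), 3 hr at 37C; add One-Glo, 30 min RT; read luminescence.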

For assay [14] the target is unchanged. Nature of the assay: Human pregnane X receptor (PXR) activation by small molecules, qHTS assay (AID 1346985). Also: nearly all actives have a fitted effect of over 40% in size. Also: potency is read from the fitted curve at half-maximal effect. The method in brief:
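DPX-2 cells (HepG2 co-transfected with a PXR response element and a CYP3A4-promoter luciferase construct) were seeded at 2,000 per well, rested 5 hr at 37C, then exposed to DMSO-dissolved compounds for 24 hr. Activation was read as luciferase luminescence.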

Unmarked numbers belong to inactive results. Results filed as inconclusive are left out. Active and inactive are the calls of the source. Calls follow the shape of the dose curve; as a rule, active = well fitted curve in the direction sought with a large enough effect in the repeat runs; inconclusive = weak or mixed curves; inactive = no such curve, though single readings can be large; an effect the other way counts as inactive or inconclusive.
% is scaled to controls: 0 for no effect and ±100 for the full control effect.

Chain of Cytochrome P450 3A4 (Homo sapiens) (P08684 whole entry, looked up): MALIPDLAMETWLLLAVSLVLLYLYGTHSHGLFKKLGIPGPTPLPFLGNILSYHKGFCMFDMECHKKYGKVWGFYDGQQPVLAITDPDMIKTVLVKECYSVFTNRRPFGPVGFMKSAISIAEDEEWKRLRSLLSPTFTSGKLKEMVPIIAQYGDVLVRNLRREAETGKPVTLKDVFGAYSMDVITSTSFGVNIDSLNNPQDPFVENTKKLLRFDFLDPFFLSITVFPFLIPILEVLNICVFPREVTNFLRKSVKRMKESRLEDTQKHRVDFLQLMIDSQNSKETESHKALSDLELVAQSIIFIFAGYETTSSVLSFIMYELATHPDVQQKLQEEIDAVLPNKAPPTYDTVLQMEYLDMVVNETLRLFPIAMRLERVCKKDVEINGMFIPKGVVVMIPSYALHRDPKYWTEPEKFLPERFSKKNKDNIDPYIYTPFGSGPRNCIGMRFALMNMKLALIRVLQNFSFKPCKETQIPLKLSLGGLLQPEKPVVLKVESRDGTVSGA
Chain of Cytochrome P450 2C9 (Homo sapiens) (P11712 whole entry, looked up): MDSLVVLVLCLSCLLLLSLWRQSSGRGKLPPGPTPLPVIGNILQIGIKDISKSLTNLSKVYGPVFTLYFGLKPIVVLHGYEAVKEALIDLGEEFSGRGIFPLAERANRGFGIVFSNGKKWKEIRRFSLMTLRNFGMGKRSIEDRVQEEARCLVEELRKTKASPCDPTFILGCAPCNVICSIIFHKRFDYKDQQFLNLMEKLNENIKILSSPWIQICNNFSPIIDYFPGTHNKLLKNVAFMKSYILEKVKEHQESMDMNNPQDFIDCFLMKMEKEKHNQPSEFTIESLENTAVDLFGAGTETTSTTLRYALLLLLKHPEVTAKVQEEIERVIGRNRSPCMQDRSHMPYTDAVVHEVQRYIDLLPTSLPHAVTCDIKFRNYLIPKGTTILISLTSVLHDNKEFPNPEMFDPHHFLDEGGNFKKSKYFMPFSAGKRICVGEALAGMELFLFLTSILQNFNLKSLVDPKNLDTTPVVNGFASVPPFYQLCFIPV
Chain of Cytochrome P450 2C19 (Homo sapiens) (P33261 whole entry, looked up): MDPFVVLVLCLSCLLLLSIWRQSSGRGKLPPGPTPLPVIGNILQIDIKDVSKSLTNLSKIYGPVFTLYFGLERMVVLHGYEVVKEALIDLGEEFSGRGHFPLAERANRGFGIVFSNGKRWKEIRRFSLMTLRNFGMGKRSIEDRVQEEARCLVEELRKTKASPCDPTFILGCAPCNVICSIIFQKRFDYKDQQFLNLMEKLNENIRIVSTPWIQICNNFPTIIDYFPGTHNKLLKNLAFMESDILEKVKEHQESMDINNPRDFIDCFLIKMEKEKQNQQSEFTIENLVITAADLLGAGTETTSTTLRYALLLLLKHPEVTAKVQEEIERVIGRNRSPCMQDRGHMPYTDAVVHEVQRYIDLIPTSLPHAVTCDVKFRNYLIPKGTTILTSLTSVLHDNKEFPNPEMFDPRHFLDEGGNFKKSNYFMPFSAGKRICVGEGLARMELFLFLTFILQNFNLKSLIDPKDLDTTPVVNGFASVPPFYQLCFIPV
Chain of Nuclear receptor subfamily 1 group I member 2 (Homo sapiens) (O75469 whole entry, looked up): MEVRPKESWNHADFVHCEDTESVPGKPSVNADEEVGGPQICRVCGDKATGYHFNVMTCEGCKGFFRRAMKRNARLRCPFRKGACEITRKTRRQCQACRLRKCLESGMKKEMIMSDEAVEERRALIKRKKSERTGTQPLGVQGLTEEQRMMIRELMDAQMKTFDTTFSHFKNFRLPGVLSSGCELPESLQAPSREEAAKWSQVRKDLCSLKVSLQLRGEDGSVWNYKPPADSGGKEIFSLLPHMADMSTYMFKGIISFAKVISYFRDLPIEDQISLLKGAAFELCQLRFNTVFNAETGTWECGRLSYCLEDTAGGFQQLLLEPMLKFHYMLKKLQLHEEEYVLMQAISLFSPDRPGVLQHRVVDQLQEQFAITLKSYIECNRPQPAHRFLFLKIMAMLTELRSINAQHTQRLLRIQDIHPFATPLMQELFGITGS
Chain of Voltage-gated inwardly rectifying potassium channel KCNH2 (Homo sapiens) (Q12809 whole entry, looked up): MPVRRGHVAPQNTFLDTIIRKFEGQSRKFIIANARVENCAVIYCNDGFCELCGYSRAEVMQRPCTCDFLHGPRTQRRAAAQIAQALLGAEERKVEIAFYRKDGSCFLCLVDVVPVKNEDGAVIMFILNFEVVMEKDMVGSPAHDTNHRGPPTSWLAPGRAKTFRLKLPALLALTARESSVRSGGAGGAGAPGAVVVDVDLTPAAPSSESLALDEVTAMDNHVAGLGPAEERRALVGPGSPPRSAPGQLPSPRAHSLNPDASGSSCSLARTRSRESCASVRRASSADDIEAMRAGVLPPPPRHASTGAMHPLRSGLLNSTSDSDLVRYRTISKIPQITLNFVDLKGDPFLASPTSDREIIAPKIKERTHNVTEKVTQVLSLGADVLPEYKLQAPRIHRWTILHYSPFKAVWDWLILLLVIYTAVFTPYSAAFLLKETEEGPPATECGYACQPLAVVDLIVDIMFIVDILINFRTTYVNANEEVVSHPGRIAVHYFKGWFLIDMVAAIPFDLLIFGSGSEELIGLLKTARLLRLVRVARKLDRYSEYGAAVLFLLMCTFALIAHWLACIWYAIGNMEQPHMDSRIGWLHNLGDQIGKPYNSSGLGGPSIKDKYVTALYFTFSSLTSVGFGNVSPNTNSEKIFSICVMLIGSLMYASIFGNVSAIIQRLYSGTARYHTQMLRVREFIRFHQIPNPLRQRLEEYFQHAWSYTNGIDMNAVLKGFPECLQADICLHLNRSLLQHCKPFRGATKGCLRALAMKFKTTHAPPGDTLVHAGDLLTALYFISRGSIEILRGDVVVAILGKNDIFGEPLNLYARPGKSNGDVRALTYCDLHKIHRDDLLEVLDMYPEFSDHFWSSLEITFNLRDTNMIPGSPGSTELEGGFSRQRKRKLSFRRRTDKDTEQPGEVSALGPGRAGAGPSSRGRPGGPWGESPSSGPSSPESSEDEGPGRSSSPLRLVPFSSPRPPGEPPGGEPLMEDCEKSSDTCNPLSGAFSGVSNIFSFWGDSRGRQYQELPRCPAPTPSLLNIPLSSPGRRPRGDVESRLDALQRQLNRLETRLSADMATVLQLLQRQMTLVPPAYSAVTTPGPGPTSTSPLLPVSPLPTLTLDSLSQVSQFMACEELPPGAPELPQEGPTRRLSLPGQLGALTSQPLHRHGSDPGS
Chain of Cytochrome P450 2D6 (Homo sapiens) (P10635 whole entry, looked up): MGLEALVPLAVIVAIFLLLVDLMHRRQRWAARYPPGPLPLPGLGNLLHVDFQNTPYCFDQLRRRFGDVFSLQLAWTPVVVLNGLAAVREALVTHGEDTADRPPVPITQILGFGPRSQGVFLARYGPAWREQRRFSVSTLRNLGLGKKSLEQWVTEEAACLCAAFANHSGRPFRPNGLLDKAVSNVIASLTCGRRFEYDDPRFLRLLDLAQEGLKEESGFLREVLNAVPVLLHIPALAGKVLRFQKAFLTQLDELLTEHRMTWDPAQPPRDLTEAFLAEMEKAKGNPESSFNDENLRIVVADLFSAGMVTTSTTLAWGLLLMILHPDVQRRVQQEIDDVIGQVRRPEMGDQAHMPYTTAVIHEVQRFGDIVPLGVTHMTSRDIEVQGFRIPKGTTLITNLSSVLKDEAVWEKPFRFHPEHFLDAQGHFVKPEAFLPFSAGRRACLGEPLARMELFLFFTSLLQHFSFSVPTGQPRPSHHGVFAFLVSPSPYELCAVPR
Chain of Cytochrome P450 1A2 (Homo sapiens) (P05177 whole entry, looked up): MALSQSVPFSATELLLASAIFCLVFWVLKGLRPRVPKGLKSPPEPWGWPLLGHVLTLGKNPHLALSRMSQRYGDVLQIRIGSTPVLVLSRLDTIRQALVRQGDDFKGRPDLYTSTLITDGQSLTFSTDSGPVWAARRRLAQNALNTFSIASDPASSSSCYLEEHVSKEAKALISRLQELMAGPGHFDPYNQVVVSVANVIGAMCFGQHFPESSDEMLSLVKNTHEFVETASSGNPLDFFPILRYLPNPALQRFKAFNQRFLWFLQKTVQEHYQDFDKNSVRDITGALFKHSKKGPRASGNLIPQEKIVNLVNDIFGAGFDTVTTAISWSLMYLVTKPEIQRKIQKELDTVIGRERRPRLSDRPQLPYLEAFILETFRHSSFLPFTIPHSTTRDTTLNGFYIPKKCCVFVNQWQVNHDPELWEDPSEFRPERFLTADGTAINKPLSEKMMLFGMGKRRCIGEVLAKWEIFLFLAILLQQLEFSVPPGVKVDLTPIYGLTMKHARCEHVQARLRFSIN
Chain of Nuclear receptor subfamily 1 group I member 2 (Rattus norvegicus) (Q9R1A7 whole entry, looked up): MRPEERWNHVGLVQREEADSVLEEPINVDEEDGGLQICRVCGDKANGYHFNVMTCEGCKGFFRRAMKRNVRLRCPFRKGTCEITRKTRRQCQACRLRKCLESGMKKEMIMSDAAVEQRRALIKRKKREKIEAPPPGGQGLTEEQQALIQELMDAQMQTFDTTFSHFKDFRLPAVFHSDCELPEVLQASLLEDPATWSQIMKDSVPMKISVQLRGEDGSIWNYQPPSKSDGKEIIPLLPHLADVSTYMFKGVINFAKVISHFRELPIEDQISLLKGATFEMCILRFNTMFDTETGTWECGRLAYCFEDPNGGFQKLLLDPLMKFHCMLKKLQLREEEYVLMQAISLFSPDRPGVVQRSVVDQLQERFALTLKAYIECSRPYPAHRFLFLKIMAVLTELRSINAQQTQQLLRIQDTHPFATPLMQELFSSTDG

Consider `CCCCCCCCCCCCCCCCCO`, for which the caspase activation in [1] was 0.39% [at 19 µM]. In addition, the activity change, negative = cytotoxicity in assay [2] is 11.2% [at 19 µM]; in assay [4], 9.49% [at 19 µM]. Moreover, the caspase-3/7 activation in [3] was 1.08% [at 19 µM]. In addition, the activation in assay [5] is 4.62% [at 19 µM]. In addition, the activity change, negative = inhibition in assay [6] was -4.81% [at 23.6 µM]; in assay [7], -5.64% [at 23.6 µM]; in assay [8], -2.94% [at 23.6 µM]; in [9], 6.84% [at 23.6 µM]; in assay [10], 5.95% [at 15.8 µM]; in assay [11], 7.87% [at 23.6 µM].
Take `O=C(O)CC(=O)O`: the Potency entry in assay [1], in [2], in [3], in assay [4], in assay [5] and in assay [7] was “inactive” each time. The Potency result in assay [8], in assay [10] and in [11] was “inactive” each time. Besides, the Potency in assay [6] is 71.2 µM (active); in assay [9] it was 63.4 µM (active).
As to `Cc1ccc2ccc3cccc4ccc1c2c34`, the Potency result in assay [1], in assay [2], in assay [3], in assay [4], in [5] and in assay [10] was “inactive” each time. Further, the Potency in assay [6] was 63.2 µM (active); in assay [7], 28.2 µM (active); in assay [8] it was 63.2 µM (active); in assay [9] it was 0.563 µM (active); in assay [11] it was 20 µM (active).
Consider `CSc1c(Cl)c(Cl)c(Cl)c(Cl)c1Cl`, for which the Potency entry in assay [1], in assay [2], in assay [3], in assay [4], in assay [6] and in [7] was “inactive” each time. Moreover, the Potency entry in [8], in assay [10] and in assay [11] was “inactive” each time. In addition, the values for the Potency in [5] and in assay [9] were 68.2 µM (active) and 14.1 µM (active), respectively.
Consider `CC(=O)C=O`, for which the Potency result in assay [1], in assay [2], in assay [3], in assay [4], in assay [5] and in assay [6] was “inactive” throughout. Also, the Potency result in [7], in assay [8], in assay [9], in assay [10] and in assay [11] was “inactive” each time.
For `CO[C@H]1C=CO[C@@]2(C)Oc3c(C)c(O)c4c(O)c(cc(O)c4c3C2=O)NC(=O)/C(C)=C\C=C/[C@H](C)[C@H](O)[C@@H](C)[C@@H](O)[C@@H](C)[C@H](OC(C)=O)[C@@H]1C`, the Potency result in [1], in [3], in assay [13] and in [14] was “inactive” throughout. For the same molecule, the Potency was 19.5 µM (active) in [2]; 61.6 µM (active) in assay [4]; 7.75 µM (active) in assay [5]; 35.8 µM (active) in assay [6]; 20.2 µM (active) in [7]; 10.1 µM (active) in assay [8]. Also, the Potency in assay [11] is 1.27 µM (active). In assay [12], the max activation was -1.49%.
Turning to `OCCCc1cccnc1`, the Potency result in [1], in [2], in assay [3], in assay [4], in assay [5] and in assay [6] was “inactive” each time. The Potency entry in assay [7], in [8], in assay [9] and in [10] was “inactive” throughout. Further, in assay [11], the Potency was 15.9 µM (active).
Consider `Cc1cncc(C)c1`, for which the Potency entry in assay [1], in assay [2], in assay [3], in assay [4], in assay [5] and in assay [6] was “inactive” in each case. Further, the Potency result in assay [7], in assay [8], in assay [9], in assay [10] and in assay [11] was “inactive” throughout.
Regarding `CCN(CC)CCCN(c1ccccc1)C1Cc2ccccc2C1`, the Potency entry in [1], in [2], in [3], in [4], in [5] and in [13] was “inactive” each time. Further, the Potency result in assay [8] and in [11] was “inactive” in each case. The max activation in assay [12] was -18.4%. The Potency in [14] is 5.01 µM (active); in assay [6], 0.389 µM (active); in assay [10], 2.13 µM (active).
Consider `O=C1c2c(O)ccc(O)c2C(=O)c2c(NCCNCCO)ccc(NCCNCCO)c21`, for which the Potency in assay [1] was 4.22 µM (active); in assay [2], 10.6 µM (active); in [4], 11.9 µM (active). Further, the Potency entry in assay [3] was “inactive”.

These data come from PubChem BioAssay (Tox21).
